Source: PubChem
A selection: hits, their analogues and other compounds. The true share with any hit is near 3.6%.
Candida biofilm: kills Candida albicans biofilms. hit rate 0.14% among 85,000. inhibition, % at 6 µM. C. albicans biofilm + clotrimazole, Alamar Blue;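 active = inhibition above 20%; inactive = inhibition below 20%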;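 also: preformed 24 hr biofilms exposed to compound for 48 hr; 0% = biofilm without compound and 100% = blank killed by clotrimazole plus chlorhexidine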
ERb SRC1 inh: blocks coactivator binding to human estrogen receptor beta; hit rate 1.3% among 86,000; inhibition, % at 25.6 µM; TR-FRET ER-beta LBD / SRC1-Cy5 peptide binding; receptor agonist-loaded with 1 µM estradiol;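 active = compounds whose percent inhibition of the receptor-coactivator binding signal exceeds about 50% in the single-dose screen, limit read from the data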;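 also: 0% = receptor plus peptide wells without compound and 100% = peptide-only wells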
ERa SRC1 inh: blocks coactivator binding to human estrogen receptor alpha; P03372; inhibition, % at 25.6 µM; AID 629; hit rate 1.7% among 86,000; TR-FRET ER-alpha LBD / SRC-1 peptide, estradiol-bound; in the data active = inhibition above about 50%;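 also: 0% = receptor plus peptide control and 100% = peptide only without receptor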
ERa SRC1 pot: enhances coactivator binding to human estrogen receptor alpha | coactivator binding (% of control), % at 25.6 µM | P03372 | AID 639 | TR-FRET ERalpha-LBD/SRC-Cy5 coactivator binding, 2 h; 100 = basal binding, no effect | hit rate 1.3% among 86,000; in the data active = activity above about 200%;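 also: binding measured in presence of low estradiol as agonist stimulus; 0% = peptide alone without receptor and 100% = receptor with peptide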
Smad3 FoxH1 inh: blocks human Smad3 binding to FoxH1 peptide | hit rate 0.29% among 88,000 | P84022 | inhibition, % at 25 µM | TR-FRET Smad3/Dy647-FoxH1 peptide binding, europium anti-His;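 active = compounds that reduce the energy-transfer binding signal between the protein and its labelled peptide by more than half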;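 also: 0% = Smad3 plus labelled peptide maximal FRET and 100% = peptide-only background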
Target sequence (P84022 whole entry, looked up): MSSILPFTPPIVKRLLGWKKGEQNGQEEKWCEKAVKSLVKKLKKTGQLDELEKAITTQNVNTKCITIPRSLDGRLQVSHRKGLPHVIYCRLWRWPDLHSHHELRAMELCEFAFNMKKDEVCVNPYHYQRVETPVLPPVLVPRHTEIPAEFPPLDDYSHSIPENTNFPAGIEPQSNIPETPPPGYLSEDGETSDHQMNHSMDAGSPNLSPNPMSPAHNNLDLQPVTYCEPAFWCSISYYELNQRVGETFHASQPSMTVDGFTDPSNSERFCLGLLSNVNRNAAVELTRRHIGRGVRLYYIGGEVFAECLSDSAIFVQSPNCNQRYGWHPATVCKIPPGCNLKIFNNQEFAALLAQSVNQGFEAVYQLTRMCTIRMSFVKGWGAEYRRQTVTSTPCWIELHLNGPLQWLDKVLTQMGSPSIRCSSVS
The depositor's hits bear a star; . = not tested or not shown; [ ] = remark or other dose.

SMILES	Candida biofilm	ERb SRC1 inh	ERa SRC1 inh	ERa SRC1 pot	Smad3 FoxH1 inh
Cc1ccc(C=Nc2ccc(N(C)C)cc2)o1	8.8	88.8*[fluorescence artefact?]	24.7	114.1	5.7
COc1ccc(CCNC(=O)c2cc(-c3ccccc3OC)on2)cc1OC	4.5	28.8	26.1	235.7*[fluorescence artefact?]	-0.6
Cc1cc2cc(CNC(=O)c3ccc(S(=O)(=O)N4CCOCC4)cc3)ccc2n1C	15.7	28.3	1.3	275.7*[fluorescence artefact?]	1.9
CN(CC1CCCO1)S(=O)(=O)c1ccc(C(=O)Nc2nc(-c3ccccn3)cs2)cc1 (centres undefined)	3.1	-4.9	-7.2	106.9	5.3
CCn1c(SCC(=O)c2ccc(CNC(C)=O)o2)nnc1-c1cccs1	3.6	42.8	58.4*	59.5	7.2
Oc1ccc2ccccc2c1CN(Cc1c(O)ccc2ccccc12)C1CCCCC1	.	.	.	.	19.4
NC(=O)SC/C(=N\S(=O)(=O)c1ccccc1)Nc1ccccc1	.	97.5*[fluorescence artefact?]	-0.5	96.6	-3.0
Cc1c(Br)cc(C(=O)NCc2ccco2)c(C)c1C	5.1	23.5	50.6*	98.9	-0.2
c1csc(Cc2nn3c(-c4n[nH]c5c4CCC5)nnc3s2)c1	6.4	62.3*	86.7*[fluorescence artefact?]	27.3	5.0
O=C(CSc1ncnc2c1oc1ccccc12)Nc1cccc(F)c1	12.7	50.2*[fluorescence artefact?]	42.3	370.2*[fluorescence artefact?]	9.2
Cc1cc2nnc(SCC(=O)OC(C)C)n2c2ccccc12	-1.4	0.9	10.1	89.4	1.7
COc1cccc(NC(=O)c2nnn(Cc3ccc(Br)cc3F)c2N)c1	3.9	-24.2	-3.5	269.9*	-9.4
CCN(C(=O)c1ccco1)c1nnc(-c2ccc(OC)cc2)s1	1.0	3.8	0.1	137.7	-3.4
COC(=O)Cn1c(=NC(=O)C2CC2)sc2c(C)cc(C)cc21	-0.5	-6.3	54.8*[fluorescence artefact?]	133.7	-6.8
OC1CN=C2C=CC=CN2C1 (centres undefined)	-2.8	-5.5	7.7	113.2	-9.3
COC(=O)CSc1nc2cc(OC)ccc2cc1C#N	5.8	-1.6	21.5	128.6	13.5
CCOC(=O)CSc1nc2cc(OCC)ccc2cc1C#N	5.1	17.9	12.5	350.7*[fluorescence artefact?]	5.1
CCOC(=O)CN(C(=O)CSc1nnc(CNc2ccc(F)cc2)n1CC)c1ccc(F)cc1	2.2	-7.7	-2.6	222.5*	7.9
CCOc1ccc2cc(C#N)c(SCC(=O)N3CCC(C)CC3)nc2c1	3.5	25.5	7.3	337.5*[fluorescence artefact?]	-1.8
CCOc1cccc2cc(-c3cn4cc(C)ccc4n3)c(=O)oc12	1.4	50.0*	81.1*	126.0	45.1
CCOC(=O)c1c(C#N)c(SCC(=O)Nc2ccc(OC)cc2)nc2c1CN(CC)CC2	0.0	-1.0	-2.2	262.1*	-8.9
Clc1ccc(-n2ncc3c(NCC4CCCO4)ncnc32)cc1 (centres undefined)	23.0*	54.8*[fluorescence artefact?]	25.7	73.3	-14.1
CCCCn1c(=O)[nH]c(=O)c2c1nc(-c1ccc(-c3ccccc3Br)o1)n2CCOC	-5.2	-3.3	16.1	63.5	1.3
CCOC(=O)N1CCC(Nc2c(N3CCN(c4cccc(C(F)(F)F)c4)CC3)c(=O)c2=O)CC1	-2.8	62.8*[fluorescence artefact?]	-5.5	98.9	-20.0
O=S(=O)(O)c1cc(S(=O)(=O)O)c2c(N=Nc3cccc4ccccc34)c(O)ccc2c1	.	.	.	.	85.0*
Cc1cccc2cc(C#N)c(SCC(=O)N3CCC(C)CC3)nc12	5.7	24.1	13.8	216.9*[fluorescence artefact?]	14.7
COC(=O)COc1ccc(Oc2nc(SC)nc(N(C)C)n2)nn1	1.8	-8.0	-2.9	114.3	6.5
CN(C)c1ccc(-c2ccccc2)nn1	5.3	4.8	3.7	143.3	-10.8
CCOc1ccc2nc(NCCNC(=O)Nc3ccccc3)c(C#N)cc2c1	-3.1	-1.3	2.6	89.0	14.9
Cc1cc(NC(=O)c2cn(C3CCCCC3)c(=O)c3c2c2ccccc2n3C)no1	-0.9	20.8	4.5	200.2*[fluorescence artefact?]	-6.8
